# JMJD2A Tudor inh: blocks the human JMJD2A Tudor domain; AlphaScreen JMJD2A-Tudor / H3K4me3 peptide binding; Potency, µM (titrated, usually from 114 µM), without a hit: at the highest dose activity change, negative = inhibition, usual class: inhibitors; hit rate 4.4% among 390,000; AID 504339; note: % is set by controls: 0 for no effect and ±100 for the full control effect; nearly all actives have a fitted effect of over 50% in size
# L3MBTL1 block: blocks human L3MBTL1; Q9Y468; Potency, µM (top dose mostly 57.1 µM), inactives show top-dose activity, negative = inhibition, most hits filed as inhibitors; hit rate 0.66% among 230,000; AlphaScreen L3MBTL1–H3K9me1 peptide binding; note: % is set by controls: 0 for no effect and ±100 for the full control effect; nearly all actives have a fitted effect of over 60% in size
#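 AlphaScreen proximity signal between nickel-chelate acceptor and streptavidin donor beads (final 10 ug/mL) reports binding of 50 nM L3MBTL1 to 75 nM biotin-H3 K9me1 peptide; complex incubated with compounds 30 min at room temperature; cefsulodin titration as control.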
# BAZ2B block: inhibitors of human BAZ2B bromodomain; hit rate 4.4% among 360,000; Q9UIF8; Potency, µM (titrated, usually from 114 µM), without a hit: top-dose activity change, negative = inhibition, hits mostly inhibitors; AlphaScreen BAZ2B-H3K14Ac peptide displacement; note: % is set by controls: 0 for no effect and ±100 for the full control effect; nearly all actives have a fitted effect of over 60% in size
# Target sequence (Q9UIF8 whole entry, looked up): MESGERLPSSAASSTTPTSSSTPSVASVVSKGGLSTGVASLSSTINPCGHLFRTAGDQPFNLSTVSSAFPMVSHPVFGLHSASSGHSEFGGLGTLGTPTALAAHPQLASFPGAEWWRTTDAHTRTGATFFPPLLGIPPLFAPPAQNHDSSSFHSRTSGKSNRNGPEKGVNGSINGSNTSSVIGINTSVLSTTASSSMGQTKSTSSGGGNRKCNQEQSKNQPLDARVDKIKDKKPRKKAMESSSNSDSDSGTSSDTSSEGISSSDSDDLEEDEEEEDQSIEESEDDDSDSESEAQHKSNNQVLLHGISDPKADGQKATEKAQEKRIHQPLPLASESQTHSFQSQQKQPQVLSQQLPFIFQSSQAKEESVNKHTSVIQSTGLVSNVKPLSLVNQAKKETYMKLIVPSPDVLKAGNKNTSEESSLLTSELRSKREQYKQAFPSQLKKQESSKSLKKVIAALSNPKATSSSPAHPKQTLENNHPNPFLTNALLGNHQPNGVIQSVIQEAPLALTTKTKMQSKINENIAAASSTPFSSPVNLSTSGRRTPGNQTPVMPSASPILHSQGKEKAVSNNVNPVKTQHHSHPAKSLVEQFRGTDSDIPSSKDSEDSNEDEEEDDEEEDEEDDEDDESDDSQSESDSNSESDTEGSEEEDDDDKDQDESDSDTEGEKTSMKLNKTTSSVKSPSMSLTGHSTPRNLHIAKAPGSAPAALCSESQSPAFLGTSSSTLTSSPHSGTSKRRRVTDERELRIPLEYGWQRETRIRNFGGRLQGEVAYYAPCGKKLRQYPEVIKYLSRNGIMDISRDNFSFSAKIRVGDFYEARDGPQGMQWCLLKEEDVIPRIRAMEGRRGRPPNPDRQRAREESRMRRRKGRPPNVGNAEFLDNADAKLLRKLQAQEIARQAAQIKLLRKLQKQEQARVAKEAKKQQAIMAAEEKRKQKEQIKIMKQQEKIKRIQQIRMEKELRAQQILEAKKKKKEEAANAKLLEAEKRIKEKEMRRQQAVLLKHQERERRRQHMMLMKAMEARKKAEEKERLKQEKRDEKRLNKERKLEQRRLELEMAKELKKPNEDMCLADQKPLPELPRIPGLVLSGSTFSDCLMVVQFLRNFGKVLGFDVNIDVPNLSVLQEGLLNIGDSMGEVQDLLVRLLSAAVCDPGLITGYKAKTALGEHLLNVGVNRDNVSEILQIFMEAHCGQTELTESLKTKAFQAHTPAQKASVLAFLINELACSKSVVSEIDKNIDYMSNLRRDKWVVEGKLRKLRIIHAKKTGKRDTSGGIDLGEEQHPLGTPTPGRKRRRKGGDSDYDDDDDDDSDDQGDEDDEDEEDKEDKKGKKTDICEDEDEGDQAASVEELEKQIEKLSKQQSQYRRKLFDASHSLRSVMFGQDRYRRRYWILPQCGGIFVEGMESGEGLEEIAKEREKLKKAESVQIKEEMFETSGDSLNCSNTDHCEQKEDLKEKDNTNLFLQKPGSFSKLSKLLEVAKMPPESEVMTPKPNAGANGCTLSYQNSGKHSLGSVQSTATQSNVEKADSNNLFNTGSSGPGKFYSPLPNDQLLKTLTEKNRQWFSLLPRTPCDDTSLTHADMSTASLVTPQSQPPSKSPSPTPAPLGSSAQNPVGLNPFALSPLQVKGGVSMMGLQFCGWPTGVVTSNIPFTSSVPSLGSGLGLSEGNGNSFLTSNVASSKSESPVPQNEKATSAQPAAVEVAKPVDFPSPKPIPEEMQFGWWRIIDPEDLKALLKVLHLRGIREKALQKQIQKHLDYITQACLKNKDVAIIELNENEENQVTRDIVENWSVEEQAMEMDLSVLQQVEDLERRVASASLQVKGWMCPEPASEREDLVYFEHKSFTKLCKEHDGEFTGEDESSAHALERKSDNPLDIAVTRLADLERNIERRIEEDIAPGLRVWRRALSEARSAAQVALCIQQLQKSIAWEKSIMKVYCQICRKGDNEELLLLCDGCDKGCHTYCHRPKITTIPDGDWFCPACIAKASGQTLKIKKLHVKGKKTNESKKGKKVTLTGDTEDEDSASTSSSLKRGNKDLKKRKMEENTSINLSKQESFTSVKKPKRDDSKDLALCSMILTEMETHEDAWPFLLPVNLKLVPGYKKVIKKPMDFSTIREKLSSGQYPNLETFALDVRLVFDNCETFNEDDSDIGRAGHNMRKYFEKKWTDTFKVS
#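 Protein-peptide AlphaScreen: BAZ2B 50 nM, b-H3K14Ac 50 nM, 1x PBS pH 7.4 + 0.01% Tween-20. Preincubation 30 min RT; cpd 30 min RT (top 110 uM); beads 20 min RT, light-protected.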
# G9a block: G9a (human) methyltransferase inhibition. Q96KQ7. G9a H3K9 monomethylation, AlphaScreen, 2 h. Potency, µM (doses to about 102 µM), for inactives: at the top dose activity, negative = inhibition, actives largely listed as inhibitors. hit rate 8.8% among 350,000. AID 504332; note: % is set by controls: 0 for no effect and ±100 for the full control effect; nearly all actives have a fitted effect of over 75% in size
#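 Quantitative HTS format: methyltransferase activity on a biotin-tagged H3K9 peptide is measured by AlphaScreen, using a rabbit anti-monomethyl-H3K9 antibody with streptavidin donor and anti-IgG acceptor beads. Final levels are 20 nM enzyme, 500 nM peptide, 20 uM SAM; 2 h RT.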
# HP1b binding inh: inhibitors of HP1-beta chromodomain binding to methylated histone tails; P83916; AlphaScreen HP1-beta / biotin-H3K9me3 peptide binding; Potency, µM (highest dose often 114 µM), inactives show at the top dose activity change, negative = inhibition, usual class: inhibitors; hit rate 0.56% among 390,000; AID 540317; note: nearly all actives have a fitted effect of over 70% in size
#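 AlphaScreen: HP1-beta (50 nM) preformed 30 min with biotin-H3(1-18)K9me3 peptide (50 nM) in PBS pH 7.4, 0.01% Tween-20. Compound added for 30 min at RT, then streptavidin donor/nickel chelate acceptor beads (10 ug/mL) for 30 min.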
# * hit, by the source's call; ? = inconclusive; . = no result shown; [ ] = another dose, or the depositor's remark. Rows were chosen to be rich in hits. Some 11% of all compounds tested hit in one or more screens of this group. Calls come from the whole dose curve; as a rule, active = well fitted inhibition curve with a large enough effect; inconclusive = small, poorly fitted or top-dose-only effect; inactive = no such curve, though single readings can be large or run the other way. Potency is the fitted concentration of half-maximal effect.
SMILES,JMJD2A Tudor inh,L3MBTL1 block,BAZ2B block,G9a block,HP1b binding inh
O=C1C(Cl)=C(NCCc2ccccc2)C(=O)N1CCc1ccccc1,5%,.,0%,4%[12.7 µM],35%
CCc1nn(CCCC(=O)N2CCN(c3cccc(C)c3C)CC2)c(=O)c2cc3occc3n12,-35%,.,?,71µM*,-15%[57 µM]
CN(C)c1ccc(NC(=O)CSC2=Nc3ccccc3C3=NC(CC(=O)NCc4ccccc4)C(=O)N23)cc1 (configuration not stated),?,.,-36%,1.6µM*,10%
CC1=C(c2ccc(Cl)cc2)S(=O)(=O)NC1=NCCCN1CCN(c2cc(C)ccc2C)CC1,16µM*,.,-21%,?,25%
COc1ccc(Cl)cc1S(=O)(=O)NC(C)C(=O)NCc1ccncc1 (configuration not stated),-10%,.,6%,22%,35%
CCn1c(C(=O)N2CCC(C(=O)N3CCN(c4ccccn4)CC3)CC2)cc2sccc21,-26%,4%,-25%,-13%[59 µM],17%
Oc1ccc(-c2cn3c(n2)SCC3)cc1O,11µM*,.,?,1.1µM*,?
O=C(Nc1ccccc1C(=O)NCCN1CCOCC1)c1ccco1,0%,22%,-4%,50µM*,19%
Cc1nn(-c2ccc(N3CCCC3)nn2)c(C)c1CCC(=O)N1CCN(c2ccccc2)CC1,-12%,.,?,17%[59 µM],27%
COC(=O)CC1Oc2ccc(C)cc2-n2cc(-c3ccc(F)cc3)nc21 (configuration not stated),-16%,.,-27%,-26%[59 µM],19%
COc1cc(NC(=O)Cn2cc(S(=O)(=O)N3CCC(C)CC3)c3ccccc3c2=O)cc(OC)c1OC,-27%,.,-20%,?,21%
CCN(CC)c1ccc(/C=N/NC(=O)c2c(Cl)cnn2C)c(O)c1,-33%,?,79µM*,-3%[59 µM],43%
N#CC1=C(N)Oc2cc(N)ccc2C1c1cccnc1 (configuration not stated),-12%,1%,-2%,6%,17%
COc1ccccc1C(=O)NNC(=O)C(=O)NCc1ccccc1,?,4%,-34%,28µM*,23%
COc1ccc(/C=N/NC2=NCCCCC2)cc1,-13%,.,-3%,28µM*,45%
Cc1ccc(C)c(C(=O)CSc2nc3cc(C(=O)NC4CCCC4)ccc3c(=O)n2CC2CCCO2)c1 (configuration not stated),-1%,.,5%,3%[59 µM],10%
COC(=O)c1sc2nc(-c3ccccc3)c3c(c2c1N)CCCC3,-12%,5%,-18%,160%[59 µM],68%
OCCNc1nc(Nc2cccc(O)c2)nc2ccccc12,-21%,.,-33%,71µM*,13%
O=C(CCS(=O)(=O)c1cccc2nsnc12)NC1CCCCC1,-13%,2%,-1%,22µM*,24%
COc1ccccc1Cc1nc2ccccc2nc1SCC(=O)NCc1ccccc1Cl,-11%,.,6%,11%[59 µM],35%[57 µM]
Cc1ccc(-c2nn(-c3cccc(F)c3)cc2CN2CCN(c3ccccn3)CC2)o1,35µM*,-19%,50µM*,?,?
O=C(O)c1cccc(-n2c(-c3cnccn3)n[nH]c2=S)c1,-16%,3%,?,10µM*,30%
CCCCNC(=O)/C=C/c1cccs1,10%[57.1 µM],5%,5%,19%[59 µM],-10%
Cc1ccc2cc(C)c3nnc(SCC(=O)c4cccs4)n3c2c1C,?,8%,-9%,35µM*,37%
COc1ccc(S(=O)(=O)Nc2ccc(-n3cnnn3)cc2)cc1[N+](=O)[O-],-21%,-3%,-8%,20%[12.7 µM],24%
SMILES,JMJD2A Tudor inh,L3MBTL1 block,BAZ2B block,G9a block,HP1b binding inh
CCOC(=O)COn1c(=O)c(-c2ccc(Cl)cc2)[n+]([O-])c2ccccc21,-9%,.,3%,9%,26%
Cc1ccc(NS(=O)(=O)c2ccc3ccccc3c2)cc1C,-14%,.,.,.,.
CCOc1ccc(CCNC(=O)CCCn2c(=O)c3cccn3c3ccccc32)cc1,-12%,.,3%,-5%[59 µM],10%
C[C@H]1CC[C@H]2C(=O)N3[C@H](c4ccccc4Br)[C@@H](C)CC[C@H]3C(=O)N2[C@@H]1c1ccccc1Br,.,-13%,-38%,50µM*,.
Cc1cc(/C=N/Nc2ccc([N+](=O)[O-])cn2)c(C)n1-c1ccc(C(=O)O)cc1,?,.,50µM*,50µM*,-36%
O=c1[nH]cnc2c1N1CCC2CC1,28µM*,-24%,?,45µM*,10%
